HCV inh = HCV inhibition | AID 651820 | 340,000 compounds, 3.4% hits | Huh7.5.1 HCVcc-Cre infection, luciferase reporter, 44 h | Potency, µM (highest dose often 41.8 µM), inactives show top-dose activity change, negative = inhibition, usual class: inhibitors
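Cells seeded at 1,000/well and cultured 4 h, then compounds added followed by HCVcc-Cre virus (~0.5 moi). After 44 h further culture, luciferase substrate was added, plates held 15 min at room temperature, and luminescence read for 15 sec.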
Pf growth 48h = inhibits P. falciparum growth in the first generation, 48 h; P. falciparum luciferase growth in erythrocytes, 48 h; Potency, µM (titrated, usually from 28.7 µM), for the others: at the top dose activity change, negative = inhibition, most hits filed as inhibitors; 310,000 compounds, 5.9% hits; AID 504832
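First compound was added to culture medium, then infected red cells at 0.1% parasitemia and 2% hematocrit (final). After incubation at 37 C under 5% CO2, luciferase detection reagent was dispensed and light output recorded.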
AMA1 RON2 block = AMA1-RON2 (P. falciparum) interaction inhibition; AlphaScreen AMA1-biotinylated RON2 peptide binding; Potency, µM (titrated, usually from 58.2 µM), for inactives: at the top dose activity change, negative = inhibition, hits mostly inhibitors; 360,000 compounds, 0.2% hits;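 further: 0% = vehicle wells and -100% = peptide control; nearly all actives have a fitted effect of over 45% in size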
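AMA1 (3D7) with his tag at 25 nM final met compounds first, then biotinylated RON2 peptide at 25 nM; detection used donor plus acceptor beads, 10 µg/mL apiece, read by AlphaScreen after 30 min at room temperature.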
Pf growth 96h = inhibits malaria parasite growth, 96 h. AID 504834. Potency, µM (series often up to 28.7 µM), for inactives: at the top dose activity change, negative = inhibition, actives largely listed as inhibitors. P. falciparum luciferase reporter growth, 96 h. 320,000 compounds, 6.9% hits
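96 h incubation, 37 C, 5% CO2, of luciferase-reporter P. falciparum-infected RBCs (2% hematocrit, 0.05% parasitemia final) with test compounds; endpoint luminescence.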
Active calls of the source: *; [ ] = another dose, or the depositor's remark. Most compounds without a hit are left out; they make up all but 11% or so of the library. The call rests on the fitted dose curve; in most records, active means well fitted curve in the direction sought with a large enough effect; inconclusive means small, poorly fitted or top-dose-only effect, or another doubt; inactive means no such curve, though single readings can be large; an effect the other way counts as inactive or inconclusive. Unless noted, on the % scale 0 is the no-effect control and ±100 the full control effect; potency means the concentration at half of the fitted maximal effect.

Cc1ccc(-n2nc3c(N4CCC(C(=O)NCCc5ccccc5C)CC4)nnc(C)c3c2C)cc1 was read as HCV inh 7.9µM*, Pf growth 48h inconclusive, AMA1 RON2 block 4% and Pf growth 96h 31%.
COc1ccc(CN2C(=O)c3ccccc3C2C(=O)NC2CCCCCC2)c(OC)c1 (stereo not given) was read as HCV inh -29%, Pf growth 48h inconclusive, AMA1 RON2 block 0% and Pf growth 96h inconclusive.
For CC(C)c1ccccc1NC(=S)N1CCN(S(=O)(=O)c2cccs2)CC1 the results were HCV inh -8%, Pf growth 48h inconclusive, AMA1 RON2 block -4% and Pf growth 96h 5.2µM*.
CCC(C)NC(=O)CN(c1ccc(Cl)c(Cl)c1)S(C)(=O)=O (stereo not given) was read as HCV inh -8%, Pf growth 48h 14%, AMA1 RON2 block -3% and Pf growth 96h 11%.
Screening CCSc1nc(N)c(C#N)c(-c2ccccc2Cl)c1C#N returned HCV inh -28% and AMA1 RON2 block 0%.
Screening COc1ccc(-c2nc(N)nc(C(F)(F)F)c2-c2ccccc2OC)c(O)c1 returned HCV inh inconclusive, Pf growth 48h inconclusive, AMA1 RON2 block 5% and Pf growth 96h inconclusive.
Screening O=C(NN=Cc1ccccc1O)c1cccc([N+](=O)[O-])c1 returned HCV inh 7.9µM* and AMA1 RON2 block 68%.
CCCCC[C@]12Cc3ccccc3C(O1)C1=C(CC(C)(C)CC1=O)O2 was read as Pf growth 48h 34%[5.75 µM] and Pf growth 96h inconclusive.
Cn1c(SCC(=O)OC2CCCCC2)nnc1-c1ccco1 was read as HCV inh 4%, Pf growth 48h -8%, AMA1 RON2 block 1% and Pf growth 96h inconclusive.
Screening Cc1oc2cc3oc(=O)cc(C)c3cc2c1C returned HCV inh -9%, Pf growth 48h 51%, AMA1 RON2 block -4% and Pf growth 96h 34%.
`CC(C)(C)c1ccc(S(=O)(=O)N2CCN(CC(=O)N3CC(=O)Nc4ccccc43)CC2)cc1` gave HCV inh -6%, Pf growth 48h 12µM*, AMA1 RON2 block -6% and Pf growth 96h inconclusive.
For CCOC(=O)c1c(NC(=O)CSc2nnc(C)c(=O)[nH]2)sc(C)c1-c1ccc(C)cc1 the results were HCV inh -10%, Pf growth 48h -5%, AMA1 RON2 block -12% and Pf growth 96h 3%.
Clc1cccc(-c2ccc(-c3nc4ccccn4c3NCc3ccccc3)cc2)c1 was read as HCV inh 14µM* and AMA1 RON2 block -2%.
`Cc1ccc(Cl)cc1NC(=O)c1cc2ccccc2cc1O` gave HCV inh inconclusive, Pf growth 48h 0.93µM*, AMA1 RON2 block -1% and Pf growth 96h 0.29µM*.
For O=C(OCCNc1nc(-c2ccccc2)nc2ccccc12)c1ccncc1 the results were HCV inh 16µM*, Pf growth 48h inconclusive, AMA1 RON2 block -8% and Pf growth 96h -30%.
`COc1ccccc1/C=C/C(=O)N1CCN(S(=O)(=O)c2cc(C)ccc2C)CC1` gave HCV inh inconclusive, Pf growth 48h 15µM*, AMA1 RON2 block 0% and Pf growth 96h inconclusive.
COc1ccc(NC(=S)N2CCN(S(=O)(=O)c3ccc(OC)cc3)CC2)cc1 was read as HCV inh -7%, Pf growth 48h inconclusive, AMA1 RON2 block -13% and Pf growth 96h 0%.
CCN(CC)C(=O)c1nc(-c2cccc3ccccc23)no1 was read as AMA1 RON2 block 24%.
`Cc1ccc(C2=CN(Cc3ccccc3)CCC2=O)cc1` gave HCV inh inconclusive and AMA1 RON2 block 0%.
O=C(c1ccco1)N1CCN(c2ncnc3scc(-c4cccs4)c23)CC1 was read as HCV inh inconclusive, Pf growth 48h 12µM*, AMA1 RON2 block -3% and Pf growth 96h inconclusive.
`c1ccc(C[n+]2ccc3ccccc3c2)cc1` gave HCV inh inconclusive and AMA1 RON2 block -6%.
Screening Cc1cc(C)cc(N(CC(=O)NC2CCCCC2)C(=O)c2ccc(C)s2)c1 returned HCV inh 11µM*, Pf growth 48h -21%, AMA1 RON2 block 8% and Pf growth 96h 26%.
For C=CCn1c(N)c(C(=O)OC(C)(C)C)c2nc3ccccc3nc21 the results were HCV inh -26% and AMA1 RON2 block -1%.
Screening COc1cc(OC)nc(NC(=O)COC(=O)c2cccc(Cl)c2)n1 returned HCV inh 3%, Pf growth 48h -3%, AMA1 RON2 block -10% and Pf growth 96h 19%.
`CC1Cc2ccccc2N1CC(=O)c1c(N)n(Cc2ccccc2)c(=O)n(C)c1=O` (stereo not given) gave HCV inh -8%, Pf growth 48h 8.3µM*, AMA1 RON2 block inconclusive and Pf growth 96h 9.3µM*.
`COc1cccc(CC2(CO)CCCN(Cc3ccccc3Cl)C2)c1` (stereo not given) gave HCV inh inconclusive, Pf growth 48h 21%, AMA1 RON2 block 0% and Pf growth 96h 10µM*.
`CNC(=O)/C(=C\c1ccc2c(c1)OCO2)NC(=O)c1ccc(Br)cc1` gave HCV inh 12%, Pf growth 48h -15%, AMA1 RON2 block -2% and Pf growth 96h 17%.
Screening Cc1ccc(NC2=C(N3CCCCC3)C(=O)c3ccccc3C2=O)cc1 returned HCV inh -5%, Pf growth 48h 0.17µM*, AMA1 RON2 block 2% and Pf growth 96h 0.074µM*.
COC(=O)c1c(NC(=O)C(=O)NCCCN2CCOCC2)sc2c1CCCC2 was read as HCV inh 22µM*, Pf growth 48h -18%, AMA1 RON2 block 19% and Pf growth 96h inconclusive.
Screening C=CCNc1nc(NCCOc2ccccc2Cl)c2sc(-c3ccccc3)cc2n1 returned AMA1 RON2 block 25%.
Screening O=C(NCc1cccc(C(F)(F)F)c1)C1C(=O)Nc2ccccc2C(=O)N1C1CCCC1 (stereo not given) returned AMA1 RON2 block -5%.
For N#Cc1c(-c2ccccc2)nc(SCC(=O)Nc2ccc(OC(F)(F)Cl)cc2)[nH]c1=O the results were HCV inh 7%, Pf growth 48h -17%, AMA1 RON2 block -12% and Pf growth 96h 3.7µM*.

Compound activity (PubChem)
